FLuc counter = firefly luciferase modulation, counter-screen for miR-21 project | P08659 | purified FLuc, Km substrates, luminescence inhibition | Potency, µM (titrated, usually from 57.5 µM), for the others: top-dose activity change, negative = inhibition, usual class: inhibitors | 360,000 compounds, 6.9% hits;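 also: plate controls were vehicle for no effect and reference inhibitor for full effect; nearly all actives have a fitted effect of over 55% in size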
Target sequence (P08659 whole entry, looked up): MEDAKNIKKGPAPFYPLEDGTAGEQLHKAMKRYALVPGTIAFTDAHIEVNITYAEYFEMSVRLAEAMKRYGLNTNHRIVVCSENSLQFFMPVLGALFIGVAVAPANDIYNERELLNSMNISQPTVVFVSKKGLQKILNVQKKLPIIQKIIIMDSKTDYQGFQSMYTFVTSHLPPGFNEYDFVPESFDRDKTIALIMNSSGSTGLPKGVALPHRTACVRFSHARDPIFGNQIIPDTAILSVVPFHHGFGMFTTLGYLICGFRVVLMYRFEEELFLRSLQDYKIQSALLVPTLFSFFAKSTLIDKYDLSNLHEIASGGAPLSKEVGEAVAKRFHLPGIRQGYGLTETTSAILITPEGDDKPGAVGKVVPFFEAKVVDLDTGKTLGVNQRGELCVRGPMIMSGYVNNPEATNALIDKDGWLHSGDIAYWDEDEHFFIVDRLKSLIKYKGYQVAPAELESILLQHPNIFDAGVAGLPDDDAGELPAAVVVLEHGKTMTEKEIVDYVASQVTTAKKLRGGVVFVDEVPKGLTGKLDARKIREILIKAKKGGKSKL
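Purified P. pyralis luciferase, 10 nM final, with Km-level 10 uM D-luciferin and 10 uM ATP in 50 mM Tris acetate pH 7.5, 10 mM Mg acetate, 0.01% Tween-20, 0.05% BSA; 6-point qHTS titration about 60 µM downward; luminescence read.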
ELG1 genotox = inducers of genotoxicity in HEK293T ELG1-luciferase cells. HEK293T ELG1-luciferase reporter, luminescence, 16 h. Potency, µM (highest dose often 46 µM), without a hit: at the highest dose activity change, positive = activation, actives largely listed as activators. 330,000 compounds, 1.3% hits. AID 504466; also: % of control where 0% means no effect; nearly all actives have a fitted effect of over 60% in size
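Quantitative HTS format in 1536-well plates. HEK293T ELG1-luciferase reporter cells receive test compound and are incubated 16 hr at 37 °C, 5% CO2; ONE-Glo added, 30 min room temperature, then luminescence read.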
NPC1 prom act = activators of NPC1 promoter | Huh7 NPC1 promoter luciferase reporter, 24 h | Potency, µM (series often up to 9.22 µM), inactives show at the top dose activation, hits mostly activators | 320,000 compounds, 2.4% hits | AID 485313; also: % of control where 0% means no effect; nearly all actives have a fitted effect of over 60% in size
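Huh7 cells stably carrying NPC1 promoter–luciferase, plated in Opti-MEM with 10% FBS for 2 h, were exposed to compound in DMSO for 24 h at 37 °C; luciferase reagent was added for 10 min and luminescence read.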
Rab9 promoter act = Rab9 promoter activation; Potency, µM (highest dose often 9.22 µM), for inactives: at the highest dose activation, negative = inhibition, actives largely listed as activators; Huh7 Rab9 promoter-luciferase reporter, luminescence, 24 h; AID 485297; 320,000 compounds, 2.8% hits; also: % of control where 0% means no effect; nearly all actives have a fitted effect of over 60% in size
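Steps: seed 1500 Huh7 Rab9-luc cells per well, rest 2 h at 37 °C; add compound in DMSO; incubate 24 h; add luciferase reagent, 10 min ambient; read luminescence.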
ELG1 repair inh = blocks ELG1-dependent DNA repair in HEK293T cells | HEK293T ELG1-luciferase reporter, luminescence, 16 h; DNA damage induced by 5-fluorouridine | Potency, µM (titrated, usually from 46.1 µM), for inactives: at the highest dose activity change, negative = inhibition, hits mostly inhibitors | 330,000 compounds, 2.3% hits; also: % is scaled to controls: 0 for no effect and ±100 for the full control effect; nearly all actives have a fitted effect of over 55% in size
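Quantitative HTS, concentration-response format. 2,000 cells/well co-treated with 5-fluorouridine and compound, 16 hr in 5% CO2 at 37 °C; ONE-Glo luminescence read after 30 min.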
SMN2 splice up = SMN2 splice variant enhancement. Potency, µM (highest dose often 46.1 µM), for inactives: top-dose activity change, positive = activation, usual class: activators. AID 1458. HEK293 SMN2-luciferase splicing reporter, luminescence, 30-36 h. 210,000 compounds, 2.8% hits; also: % of control where 0% means no effect; nearly all actives have a fitted effect of over 55% in size
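HEK293 cells carry an SMN2 […]–luciferase reporter in which exon 7 inclusion puts luciferase in frame. Cells were plated 10-12 h before compound addition, then incubated 30-36 h at 37C. ONE-Glo luminescence was read; sodium butyrate at 4.5 mM final served as control.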
Active calls of the source: *; ? = inconclusive; nt = not tested or not shown; [ ] = dose if it differs, or a comment. In the library only some 9.3% were active in any assay of this set; here they are far more common. Calls follow the shape of the dose curve; as a rule, active = well fitted curve in the direction sought with a large enough effect; inconclusive = small, poorly fitted or top-dose-only effect, or another doubt; inactive = no such curve, though single readings can be large; an effect the other way counts as inactive or inconclusive. Potency is read from the fitted curve at half-maximal effect.

SMILES | FLuc counter | ELG1 genotox | NPC1 prom act | Rab9 promoter act | ELG1 repair inh | SMN2 splice up
CSc1ccc(/C=C/C(=O)c2ccc(O)cc2)cc1 | 3.01µM* | ? | 23.9% | ? | ? | -3.0%
O=C(NC(=S)N1CCc2ccccc21)c1ccccc1Cl | -2.0% | ? | -2.3% | 9.4% | ? | nt
CCOc1ccccc1NC(=O)c1oc2ccccc2c1NC(=O)C1CCCO1 (configuration not stated) | -6.0% | -7.2% | 1.0% | 5.5% | 7.3µM* | -26.1%
CCOc1ccc(-c2cn3ccccc3n2)cc1[N+](=O)[O-] | 2.69µM* | ? | 3.55µM* | 2.24µM* | ? | 7.94µM*
COc1cccc(C(=O)Nc2cccc(-c3ccccc3)c2)c1 | 21.3µM* | 1.0% | 1.6% | 2.8% | 6.2% | nt
O=C(CSc1nnc(-c2cccs2)o1)c1cccs1 | 9.53µM* | ? | 1.58µM* | 2.82µM* | ? | -2.1%
Cc1ccc(OCC(=O)Nc2ccc3c(c2)OCO3)cc1C | 23.9µM* | 8.4% | 5.1% | 15.7% | 21.9% | nt
CCOc1ccccc1NC(=O)CCSc1nc2n[nH]c(C)c2c(=N)n1-c1ccccc1Cl | -0.9% | -13.8% | -0.1% | -8.2% | 3.16µM* | -12.7%
CCOC(=O)C1=C(C)N(C[C@@H]2CC[C@@H](Cc3ccc(-c4ccccc4)cc3)O2)C(=O)NC1c1cccc2ccccc12 (some centres not stated) | nt | -0.4% | nt | nt | 11.4% | nt
CN(Cc1ccccc1)C(=O)c1c[nH]c2ccc(S(=O)(=O)N3CCOCC3)cc2c1=O | -3.3% | 1.3% | -5.8% | -8.3% | 7.6% | -13.1%
C#CCn1c(=NC(=O)c2cccs2)sc2cccc(OC)c21 | ? | ? | 0.8% | 29.6% | -8.6% | -14.3%
O=C1CCc2cc(NS(=O)(=O)c3ccc(F)cc3)cc3c2N1CCC3 | -0.1% | 5.6% | -3.5% | 2.0% | 16.7% | nt
COc1cc2c(cc1OC)C(c1ccc(Cl)cc1)N(c1cccc(C#N)c1)C(=O)C2 (configuration not stated) | 1.7% | nt | nt | nt | nt | 1.5%
O=C(Nc1cccc(S(=O)(=O)NCc2ccco2)c1)c1cc(-c2ccccc2)nc2ccccc12 | 0.0% | -11.6% | -0.6% | -6.6% | 20.6µM* | -48.7%
O=[N+]([O-])c1ccccc1/C=C/c1ccc2ccccc2n1 | 2.13µM* | ? | 3.55µM* | 3.98µM* | ? | nt
O=C(Cc1ccc(Cl)cc1)OCc1nnc(-c2ccccc2)o1 | -16.9% | 1.7% | -8.0% | -2.0% | 7.3% | -4.1%
Cc1cc(N2CCN(C(=O)c3ccco3)CC2)c2ccccc2n1 | 4.9% | -1.9% | -2.7% | -2.6% | -9.1% | nt
CCC(=O)Nc1cccc(C2=NOC3(C2)C[C@@H](C(N)=O)N(C(=O)CC(c2ccccc2)c2ccccc2)C3)c1 (some centres not stated) | -0.6% | 1.2% | -5.1% | -0.4% | -6.7% | nt
Cc1cc(C)c(NC(=O)CCCN2CCOCC2)c(C)c1 | -0.4% | -2.2% | -1.1% | -1.5% | 9.9% | 15.0%
Cc1sc2nc(-c3ccccc3)[nH]c(=O)c2c1-c1ccccc1 | -6.0% | 5.6% | -2.6% | -2.0% | 21.9% | 0.1%
Cc1ccc(-n2c(=O)c3c(C)c(C(=O)N(C)C)sc3n(Cc3ccccc3C)c2=O)cc1C | -1.8% | nt | nt | nt | nt | nt
COc1ccc(N2CCN(C(=O)CSc3n[nH]c(-c4ccccc4)n3)CC2)cc1 | -11.8% | nt | nt | nt | nt | nt
CCOc1ccc(Cn2ccnc2)cc1[N+](=O)[O-] | -0.8% | 3.1% | 3.0% | -3.5% | ? | 4.4%
CCN1CCN(C(=O)c2cn(CCOC)c(=O)c3c2c2ccccc2n3C)CC1 | 11.3% | 2.1% | 2.1% | 2.9% | 11.5% | 19.4%
Fc1ccc(-c2onc3ccc(C4OCCO4)cc23)cc1 | 8.49µM* | -5.4% | 6.2% | 5.8% | -7.9% | -12.1%
SMILES | FLuc counter | ELG1 genotox | NPC1 prom act | Rab9 promoter act | ELG1 repair inh | SMN2 splice up
Cc1nn(-c2ccccc2)c(Cl)c1/C=N/NC(=O)c1[nH]ncc1Br | 0.601µM* | 1.46µM* | 0.316µM* | 0.398µM* | ? | nt
Cc1ccccc1Nc1cc(C)c2c(O)cccc2n1 | 19µM* | 0.0% | -1.0% | -10.2% | 23.3% | -6.4%
COC(=O)c1ccc2c(c1)C(C)(C)C(/C=C/c1ccccc1O)=[N+]2C | 15.1µM* | ? | -42.1% | -45.3% | 6.51µM* | -93.3%
CCn1c(SCC(=O)Nc2cc(NC(C)=O)ccc2OC)nnc1-c1cccnc1 | -2.3% | -0.4% | -1.4% | -2.7% | 1.8% | 15.8%
COc1cccc(-c2noc(-c3ccoc3C)n2)c1 | 6.75µM* | ? | ? | 2.51µM* | ? | nt
COc1ccc(C(=O)NNC2=CC(=O)CC(C)(C)C2)cc1 | 2.3% | 2.8% | -11.3% | -1.1% | 11.3% | -7.0%[1.84 µM]
O=C(Nc1ccccc1)C1=C[C@@H](C2CC2)C[C@@H](OCc2ccc(CO)cc2)O1 | 10.7µM* | 9.8% | 11.0% | 18.0% | 0.1% | nt
CCOC(=O)Cc1csc(NC(=O)Nc2ccc(OC(F)(F)F)cc2)n1 | 2.39µM* | -6.9% | -0.7% | -12.9% | 2.06µM* | nt
O=S1(=O)c2cccc3cccc(c23)N1Cc1ccc(-c2nnco2)cc1 | -1.5% | -4.5% | -1.5% | -1.9% | ? | -23.3%
CC1CCN(c2ccc(-c3cccc(NS(=O)(=O)c4ccc(F)cc4F)c3)nn2)CC1 | 1.69µM* | nt | nt | nt | nt | nt
CNC(=S)Nc1ccc(C23CC4CC(CC(C4)C2)C3)cc1 | ? | -0.7% | -0.4% | 11.5% | 5.2% | nt
COc1ccc2nc(C)cc(Sc3nc4ccccc4s3)c2c1 | ? | -11.0% | -9.4% | -15.8% | 5.17µM* | nt
CCOC(=O)c1cnc2cc(-c3ccc(Cl)cc3)nn2c1N | ? | ? | 1.12µM* | 1.26µM* | ? | ?
NC(=O)c1ccsc1NC(=O)COC(=O)c1ccccc1F | 10.7µM* | 4.8% | 0.6% | -0.3% | 15.9% | nt
CCOc1cc(/C=N/NC(=O)c2ccccc2OCc2ccc(F)cc2)ccc1O | ? | -2.3% | -1.2% | -0.2% | 5.8µM* | nt
Cc1ccc(S(=O)(=O)N2CCOCC2)cc1C(=O)OCC(=O)c1ccc(Br)cc1 | 3.79µM* | -2.5% | 0.2% | -4.2% | ? | nt
CCc1c(C)sc(NC(=O)c2ccco2)c1C#N | 16.9µM* | ? | ? | 3.55µM* | ? | nt
COc1ccc(NS(=O)(=O)c2cccc(NC(=O)c3cnccn3)c2)cc1Br | -2.9% | -8.2% | -5.0% | -9.9% | 18.3µM* | -19.9%
O=[N+]([O-])c1ccc(C2Nc3cccc4cccc(c34)N2)cc1 | -11.2% | -1.1% | 25.9% | 21.1% | ? | 8.5%
CCOc1ccc2[nH]c3c(NCCCOC)ncnc3c2c1 | ? | ? | ? | 18.1% | ? | nt
Cc1ccccc1OCc1nc(-c2ccc(NC(=O)c3ccc4c(c3)OCO4)cc2)no1 | ? | 9.3% | 19.2% | 3.7% | ? | -8.0%
Cc1cc(N2CCN(C)CC2)nc2ccc(NC(=O)Nc3ccccc3Br)cc12 | 1.51µM* | nt | nt | nt | nt | nt

High-throughput results: PubChem, National Center for Advancing Translational Sciences (NCATS)
